# Data from PubChem BioAssay AID1794835 (Parasite Biology Lab, Institute for Biomedicine and …, 2023).
# About 45 (2%) of roughly 2,500 compounds were called active. Rule as the data show it: active = inhibition mostly above about 45% (no sharp cut-off); inactive = mostly below about 37%. For the sample, actives were picked, then their nearest neighbours and some compounds at random.
# Experiment: anti-Giardia activity of synthetic compounds – Compounds Australia Scaffold Library subset, 24/48 h, primary screen (AID 1794835);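 as to inhibition: 0% = parasite counts in DMSO vehicle wells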
# Settings: Giardia lamblia BRIS/91/HEPU/1279 trophozoite counts, imaging, at 10 µM
# [1] = measured here: growth inhibition at 24 h, stronger effect = higher value
smiles,measurement,setting,value
Cc1ccc(NC(=O)C2=NN(CC(=O)Nc3ccc4c(c3)OCCO4)C(=O)CC2)cc1,inhibition,,inactive
Cc1ccc(NC(=O)c2cc3c(Cl)ccc4c3n2CCO4)cc1,inhibition,stronger effect = higher value,49.3% (active)
same,inhibition,[1],30.6%
Cc1ccc(NC(=O)c2ccc(=O)n(CCN3CCOCC3)n2)cc1,inhibition,stronger effect = higher value,2.3% (inactive)
same,inhibition,[1],1.4%
CCOc1ccc(NC(=O)CN2C(c3ccc(C)cc3)=CC(c3ccccc3)n3nnnc32)cc1 (stereo not drawn),inhibition,,inactive
CCN(CC)CCN1C(=O)C(O)=C(C(=O)c2cccs2)C1c1ccc(C)o1 (stereo not drawn),inhibition,stronger effect = higher value,15% (inactive)
O=c1ccc(-c2nnco2)cn1Cc1ccc(F)c2cccnc12,inhibition,,inactive
Cc1ccc(NC(=O)c2oc3ccccc3c2NC(=O)c2ccccc2)cc1,inhibition,stronger effect = higher value,1.2% (inactive)
CC1CCN(C(=O)c2oc3ccccc3c2NC(=O)c2ccc([N+](=O)[O-])o2)CC1,inhibition,stronger effect = higher value,95.2% (active)
same,inhibition,[1],87.8%
CC1CCN(C(=O)c2n[nH]c(=O)c3ccccc23)CC1,outcome,,inactive
same,inhibition,[1],4%
Cn1cc(S(=O)(=O)N2CCN(C(=O)Cc3c[nH]c4ccccc34)CC2)cc1C(N)=O,inhibition,,inactive
Cc1cc(NCc2ccccc2CN2CCCC2)nc(-c2ccncc2)n1,inhibition,,inactive
COc1ccccc1N1CCN(C(=O)c2cc3c(C)nn(-c4ccc(C)cc4)c3s2)CC1,inhibition,stronger effect = higher value,65.7% (active)
same,inhibition,[1],48%
Cc1nn(-c2ccccc2)c2sc(C(=O)N3CCCCC3)cc12,inhibition,stronger effect = higher value,39.6% (active)
same,inhibition,[1],21.1%
COc1ccccc1N1CCN(C(=O)c2ccc3[nH]c(C)c(C)c3c2)CC1,inhibition,stronger effect = higher value,36.6% (inactive)
Cc1nn(-c2ccc(F)cc2)c2sc(C(=O)N3CCCCC3C(N)=O)cc12 (stereo not drawn),inhibition,,inactive
COc1ccccc1N1CCN(C(=O)c2cc(C3CC3)[nH]n2)CC1,outcome,,inactive
same,inhibition,[1],9.6%
Cc1nn(Cc2ccccc2)c2sc(C(=O)N3CCN(C(=O)N4CCCCC4)CC3)cc12,inhibition,stronger effect = higher value,14% (inactive)
Cc1ccc(-c2ncc(C(=O)NC3CCCCCC3)c(C)n2)cc1,outcome,,inactive
same,inhibition,[1],6.7%
COc1cccc(CNC(=O)Cn2ccc3sccc3c2=O)c1,inhibition,stronger effect = higher value,6.6% (inactive)
same,inhibition,[1],0.5%
COc1cccc(N2CCN(C(=O)C3CCN(c4nc(NC(C)=O)ns4)CC3)CC2)c1,inhibition,stronger effect = higher value,16.2% (inactive)
same,inhibition,[1],7.9%
CCCc1cc(N2CCOCC2)n2nc(C)c(-c3ccccc3)c2n1,inhibition,stronger effect = higher value,20.2% (inactive)
Cc1cc(NC(=O)CN2c3ccccc3NC3=C(C(=O)CC(C)(C)C3)C2c2ccccc2)no1 (stereo not drawn),inhibition,,inactive
Cn1cnc2onc(C(=O)NC3CCCCC3)c2c1=O,inhibition,,inactive
O=S(=O)(c1cccc(F)c1)N1CC(OCc2cccc(F)c2)C1,inhibition,stronger effect = higher value,10% (inactive)
same,inhibition,[1],1.5%
Nc1c(-c2nc(-c3ccccc3)cs2)c2ccccn2c1C(=O)c1ccc2c(c1)OCO2,inhibition,stronger effect = higher value,83.1% (active)
same,inhibition,[1],63.2%
Cc1nc2sccn2c1-c1nc(-c2ccccc2)c(C(=O)c2ccc3c(c2)NC(=O)CO3)s1,inhibition,stronger effect = higher value,7% (inactive)
same,inhibition,[1],1.6%
COc1ccc(C(=O)c2c(N)c(-c3nc(-c4cc(OC)ccc4OC)cs3)c3ccccn23)cc1,outcome,,inactive
same,inhibition,[1],3.8%
COc1cccc(C(=O)N2CCN(CC3CCCO3)CC2)c1 (stereo not drawn),inhibition,,inactive
CCOc1ccc(NC(=O)N2Cc3cccn3-c3ccccc32)cc1,inhibition,,inactive
CN1CCCN(c2ncnc3cc(Cl)ccc23)CC1,inhibition,,inactive
COc1ccc(-c2csc(C3=C(O)CN(CC(C)(C)CN(C)C)C3=N)n2)cc1OC,inhibition,stronger effect = higher value,76.8% (active)
same,inhibition,[1],23.9%
COc1ccc(-c2csc(-n3nccc3C(F)(F)F)n2)cc1OC,inhibition,stronger effect = higher value,27.9% (inactive)
same,inhibition,[1],8%
N=C1C(c2nc(-c3ccc(Cl)cc3)cs2)=C(O)CN1CCc1ccccc1,inhibition,,inactive
Cc1ccc(COCc2nn(C)c3c2CN(C(=O)Nc2ccccc2)CC3)cc1,outcome,,inactive
same,inhibition,[1],4.7%
CCn1cc(C(=O)NCc2ccccc2)c(=O)c2ccc(C)nc21,inhibition,stronger effect = higher value,6.1% (inactive)
same,inhibition,[1],8.9%
Cc1ncncc1C(=O)N1CCN(CC(O)C(C)(C)C)CC1 (stereo not drawn),inhibition,,inactive
COc1ccc(Nc2cc(C)nc(N3CCN(C(=O)Nc4cccc(OC)c4)CC3)n2)cc1,inhibition,stronger effect = higher value,86.6% (active)
same,inhibition,[1],49.4%
COc1ccc(Nc2cc(C)nc(N3CCN(C(=O)c4ccccc4)CC3)n2)cc1,inhibition,stronger effect = higher value,29.3% (inactive)
same,inhibition,[1],5.55%
COc1ccc(NC(=O)N2CCN(c3cc(C)nc(N4CCOCC4)n3)CC2)cc1,inhibition,stronger effect = higher value,44.4% (inactive)
same,inhibition,[1],12.7%
CN(C)C(=O)CN1CCCN(Cc2ncc(C(C)(C)C)o2)CC1,inhibition,stronger effect = higher value,1.9% (inactive)
same,inhibition,[1],6.5%
CCN(Cc1ccccc1)C(=O)c1cc(-c2ccccc2)n[nH]1,inhibition,stronger effect = higher value,36.1% (inactive)
same,inhibition,[1],19.1%
Cc1noc(C)c1S(=O)(=O)N1CCC(C(=O)NCC(c2ccccc2)N(C)C)CC1 (stereo not drawn),outcome,,inactive
same,inhibition,[1],10.5%
Cc1nn(C)c2sc(C(=O)N3CCN(S(=O)(=O)c4ccc(Br)cc4)CC3)cc12,inhibition,stronger effect = higher value,10.6% (inactive)
COc1ccc(NC(=O)c2ccc(-c3cc(NC4CCCCC4)ncn3)cc2)cc1,inhibition,stronger effect = higher value,51% (active)
same,inhibition,[1],17.1%
CCOc1ccc(C(=O)Nc2ccc(-c3nnc4n3CCCCCC4)cc2)cc1,inhibition,,inactive
COc1ccc2c(c1)CCc1c-2noc1-c1ccc(NC(=O)c2cc(C)nn2C)cc1,inhibition,,inactive
Cc1ccc(CNC(=O)N2CCN(C3=CC4=NCC(C)N4C=N3)CC2)cc1 (stereo not drawn),inhibition,stronger effect = higher value,11.9% (inactive)
same,inhibition,[1],18.7%
Fc1ccc(C2=Nc3ccc(Cl)cc3NC(c3cccs3)=N2)cc1,outcome,,inactive
same,inhibition,[1],23%
Cc1ccc2c(c1)NC(c1ccc(C)o1)=NC(c1cccs1)=N2,inhibition,stronger effect = higher value,54.6% (active)
same,inhibition,[1],15.2%
CCn1c(C2CCN(C(=O)c3ccc(Br)cc3)C2)nc2cccnc21 (stereo not drawn),inhibition,,inactive
CCCn1c(=O)c(C)nc2cc(-c3noc(-c4cccc(NC(=O)c5ccco5)c4)n3)ccc21,inhibition,,inactive
COc1cc(OC)c(N2CC(C(=O)N3CCc4sccc4C3)CC2=O)cc1Cl (stereo not drawn),inhibition,,inactive
O=[N+]([O-])c1cc(F)ccc1Sc1nnc(N2CCOCC2)s1,inhibition,stronger effect = higher value,60.8% (active)
same,inhibition,[1],30.9%
O=[N+]([O-])c1ccccc1Sc1nnnn1C1CCOCC1,inhibition,stronger effect = higher value,8.6% (inactive)
same,inhibition,[1],6.15%
C1CCC(Sc2nnc(N3CCOCC3)s2)C1,inhibition,,inactive
CCCC(=O)Nc1ccc2nc(N3CCCC3)cc(C(=O)O)c2c1,inhibition,,inactive
COc1ccc(CN2CCN(C(=O)c3c(C)oc4c3C3=NCCN3C=N4)CC2)c(OC)c1OC,inhibition,stronger effect = higher value,7.4% (inactive)
same,inhibition,[1],3%
